Screening data from PubChem.
KB-V1 cytotox – KB-V1 MDR subline cytotoxicity | KB-V1 MDR cells viability, CellTiter-Glo, 72 h | Potency, µM (doses to about 46.1 µM), hits mostly cytotoxic | actives 3.4% (n = 400,000); note: potency is the fitted concentration of half-maximal effect; % is set by controls: 0 for no effect and ±100 for the full control effect; nearly all actives have a fitted effect of over 60% in size
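Potencies derive from concentration-effect curves fitted to normalized luminescence (CellTiter-Glo) of KB-V1 cells treated for 72 h at 37 degrees C in phenol-red-free DMEM containing 10% FBS.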
SW480 rerep – induces DNA re-replication in SW480 colon adenocarcinoma cells; SW480 DNA re-replication, Hoechst DNA content imaging, 48 h; actives 1.8% (n = 340,000); Potency, µM (top dose mostly 46.1 µM), for inactives: at the highest dose re-replication activation, hits mostly activators; AID 624297; note: potency is the fitted concentration of half-maximal effect; % of control where 0% means no effect; nearly all actives have a fitted effect of over 55% in size
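Treated cells incubate 48 hr (37 C, 5% CO2), are stained 40 min with Hoechst, and nuclear fluorescence is enumerated; a rise in nuclei with high DNA signal marks re-replication.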
hERG WT inh – blocks the wildtype human KCNH2 potassium channel; Q12809; U2OS, BacMam KCNH2, thallium flux FluxOr; active compounds read low; activity change, % at 1.84 µM; actives 0.37% (n = 340,000);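 active = maximum activity change below -70%; inconclusive = maximum activity change between -70% and -50%; inactive = maximum activity change above -50%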; note: % is set by controls: 0 for no effect and ±100 for the full control effect
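U2OS cells were transduced with wild-type KCNH2 virus (2.03 x 10^8 / mL) for 4 h at room temperature, then cultured overnight at 37 C. Thallium flux was read with FluxOr dye. Rate constants were normalized to DMSO controls.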
KB-3-1 cytotox – kills parental KB-3-1 adenocarcinoma cells. Potency, µM (highest dose often 46.1 µM), hits mostly cytotoxic. AID 1347075. actives 1.4% (n = 400,000). KB-3-1 viability, CellTiter-Glo ATP luminescence, 72 h; note: potency is the fitted concentration of half-maximal effect; % is set by controls: 0 for no effect and ±100 for the full control effect; nearly all actives have a fitted effect of over 60% in size
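Here the drug-naive KB-3-1 line serves as comparator for MDR sub-line selectivity; cells received compound titrations, 72 h at 37 °C, then CellTiter-Glo readout.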
MCF10A rerep – induces DNA re-replication in MCF 10a normal breast cells | MCF 10A DNA re-replication, Hoechst nuclear intensity, 48 h | Potency, µM (highest dose often 46.1 µM), for inactives: at the top dose activity, positive = re-replication, actives largely listed as activators | actives 2.9% (n = 350,000); note: potency is the fitted concentration of half-maximal effect; % of control where 0% means no effect; nearly all actives have a fitted effect of over 50% in size
KCNH2 3.1 block – blocks the human KCNH2 3.1 channel isoform; U2OS KCNH2 3.1, thallium flux FluxOr; active compounds read low; activity change, % (tested at about 1.8 µM); actives 0.95% (n = 340,000); AID 720553;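 active = maximum activity change below -70%; inconclusive = maximum activity change from -70% to -50%; inactive = maximum activity change above -50%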;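 note: thallium influx rate constant from kinetic fluorescence after stimulation buffer; % is set by controls: 0 for no effect and ±100 for the full control effect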
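Thallium flux via FluxOr fluorescence (Red40 quencher, 45 min loading) in U2OS cells virally expressing the KCNH2 3.1 isoform (1.77 x 10^8 /mL virus, overnight at 37 C). Rate constants from 2-min kinetic reads post-stimulation, normalised to positive and negative controls.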
* marks the source's active call; other numbers are inactive results; i = inactive; ? = inconclusive; / = no result shown; ! = not confirmed by another sample; [ ] = dose if it differs, or a comment. An excerpt weighted towards active compounds, which were near 7.6% of everything screened. Unless noted, calls come from the whole dose curve; as a rule, active = well fitted curve in the direction sought with a large enough effect; inconclusive = small, poorly fitted or top-dose-only effect, or another doubt; inactive = no such curve, though single readings can be large; an effect the other way counts as inactive or inconclusive.

SMILES	KB-V1 cytotox	SW480 rerep	hERG WT inh	KB-3-1 cytotox	MCF10A rerep	KCNH2 3.1 block
CCOC1CCCc2oc(-c3ccc(N(C)C)cc3)c(C(=O)OC)c21 (stereo not given)	8.2µM*	/	/	?	/	/
O=C(CCl)N1c2ccccc2Oc2ccc3ccccc3c21	?	5.8µM*	0	i	18µM*	8
CC1CCCN(C(=O)c2ccc3ncsc3c2)C1 (stereo not given)	i	3.7µM*	-6	i	9%	-9
O=C(NCc1ccccc1)c1noc2c1CCCCC2	21µM*	?	15	i	?	4
CC(=O)Nc1ccc(NC(=O)Cn2cnc3c(cnn3C(C)(C)C)c2=O)cc1	i	-3%	1	i	?	25
COc1ccc(/C=N/NC(=O)c2cccc([N+](=O)[O-])c2)cc1OS(=O)(=O)c1ccc(C)cc1	21µM*	?	10	?	?	-11
Cc1oc(-c2ccccc2F)nc1CN1CCC(C(=O)NC2CCCc3ccccc32)CC1 (stereo not given)	8.2µM*	3%	22	i	14%	-7
COc1cccc(OC)c1-c1cc(CCCc2cc(-c3c(OC)cccc3OC)nc3ccccc23)c2ccccc2n1	?	/	/	i	/	/
CCN(CC)S(=O)(=O)c1ccc2oc(C(=O)N3CCCCCC3)c(C)c2c1	?	7%	16	i	24%	-2
COc1cc(C(=O)NCc2ccc3[nH]c(C)cc3c2)cc(OC)c1OC	i	-47%	-5	i	?	-1
CCCCOc1ccc(C(=O)NCC(=O)NCc2ccccn2)cc1	?	?	12	0.52µM*	57%	-50
CCOc1ccc(S(=O)(=O)n2c([N+](=O)[O-])cnc2C)c(C)c1C	i	?	4	i	19%	-1
Cc1cc(N2CCN(c3nc4ccccc4s3)CC2)n2ncnc2n1	1µM*	-13%	21	2.6µM*	17%	-72*
CN(C(=O)C1CCC1C(=O)O)c1nc(-c2ccc(Cl)s2)cs1 (stereo not given)	i	12%	25	i	-10%	-2
O=c1oc2ccc3ccccc3c2cc1-c1nc2ccccc2o1	i	18µM*	12	i	?	-4
O=[N+]([O-])c1ccccc1Oc1ncccc1[N+](=O)[O-]	?	-11%	-1	i	-4%	-14
Cn1ccnc1C(=O)Cc1ccc([N+](=O)[O-])cc1	i	-127%	3	i	-2%	1
COc1cc(NS(=O)(=O)c2ccc(NC(=O)c3cccnc3)cc2)ncn1	?	-4%	5	i	0%	13
O=Cc1ccc(F)c([B-](F)(F)F)c1	i	-4%	2	i	1%	6
COc1ccc(C(=O)N2CCc3c([nH]c4ccccc34)C2C(F)(F)F)cc1 (stereo not given)	i	-15%	-14	i	27%	-24
Cc1ccc(-c2nc(C(=O)NCc3ccc(Cl)cc3)c3n2CCCCC3)cc1	13µM*	/	/	?	/	/
CCc1cccc(C)c1NC(=O)C(CC)Sc1nncn2c1cc1occc12 (stereo not given)	i	/	/	i	/	/
CCOc1ccc(C(=O)Nc2c(C(=O)N3CCC(N4CCCCC4)CC3)oc3ccccc23)cc1	i	?	23	i	2%	-28
COc1ccccc1N(C)S(=O)(=O)c1ccc(C(=O)N(C)Cc2ccc(Cl)s2)cc1	/	3%	5	/	26µM*	?
Cc1ccsc1/C=C/C1=Cc2c(sc(NC(=O)CSc3n[nH]c(N)n3)c2C#N)C(C)(C)C1	i	15µM*	9	i	?	-6
SMILES	KB-V1 cytotox	SW480 rerep	hERG WT inh	KB-3-1 cytotox	MCF10A rerep	KCNH2 3.1 block
CCOc1ncccc1C(=O)N1CCN(c2cc(Cl)ccc2C)CC1	0.82µM*	0.65µM*	0	2.1µM*	15µM*	-28
COc1cc(NC(=O)CN2CCCCCC2)cc(OC)c1	i	1%	-2	i	1%	-10
O=C1c2ccccc2C(=O)N1CCc1csc(-c2cccc(F)c2)n1	16µM*	1%	-4	i	?	7
Cc1nc(NC(=O)/C=C/c2ccccc2)sc1C(=O)Nc1ccc(Cl)cc1	i	?	-19	i	16µM*	0
Cc1cc(C)cc(NC(=S)N2CCN(c3ccccn3)CC2)c1	i	-2%	10	i	-3%	1
O=C(Nc1ccc(F)cc1)c1cnc(-c2ccccc2)nc1-c1ccccc1	?	?	0	i	14%	32
CCSc1nc(C2CC2)cc(-c2cccs2)c1C#N	i	?	-3	i	?	5
O=C(CS(=O)(=O)Cc1ccccc1)NCCc1ccc(F)cc1	i	-2%	3	i	?	-78*
O=C(O)CCC(=O)OCCN(Cc1ccc(Oc2ccc([N+](=O)[O-])cc2)cc1)C(=O)C(Cl)Cl	23µM*	-1%	-7	i	8%	-22
COc1ccccc1N=C1NC(=O)/C(=C/c2ccc(N(C)C)cc2)S1	7.3µM*	4.1µM*	-17	10µM*	9.2µM*	-5
CC(CCc1ccccc1)NC(=O)Cn1cccc1C(=O)c1ccccc1 (stereo not given)	i	-20%	10	i	4%	-6
COc1cccc2c1O/C(=N\O)C(C(=O)Nc1ccc(C)cc1)C2 (stereo not given)	i	?	4	4.1µM*	18µM*	-17
CN(C)/C=C/C1=CC(=O)CC(C)(C)C1	i	?	13	i	?	6
O=C1CN(C(=O)CCCc2c[nH]c3ccccc23)c2ccccc2N1	i	0%	-10	i	16µM*	-6
COc1ccc(CNC(=O)c2cc3ccccc3o2)cc1OC	8.2µM*	13%	-4	i	-1%	11
COc1ccc(C(=O)NCCn2cc(SCC(=O)NCc3ccco3)c3ccccc32)cc1	?	?	-2	16µM*	-22%	2
O=C1CCC[C@@H]2CC(Nc3ccccc3)C[C@@H]3CCN1[C@H]23 (stereo not given in full)	i	/	/	i	/	/
